Source: PubChem (National Center for Advancing Translational Sciences (NCATS))
Pf growth 48h = P. falciparum growth inhibition at 48 hours (one generation); P. falciparum luciferase growth in erythrocytes, 48 h; 310,000 compounds, 5.9% hits; Potency, µM (doses to about 28.7 µM), for inactives: at the highest dose activity change, negative = inhibition, usual class: inhibitors; AID 504832; further: potency means the concentration at half of the fitted maximal effect; on the % scale 0 is the no-effect control and ±100 the full control effect
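Parasite viability was followed by luminescence of a genomically integrated firefly luciferase. Cultures held 0.1% parasitemia at 2% hematocrit (final), incubated under 5% CO2 at 37 C.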
Shiga inhibitor = blocks Shiga toxin action in Vero cells; Vero cells, Shiga toxin protein synthesis inhibition reporter; inhibition, % at 38.7 µM; 290,000 compounds, 9.2% hits; AID 2315; in the data active means inhibition mostly above about 28%, no sharp cut-off; inactive means mostly below about 43%; further: 0% is about no effect
Pf growth 96h = P. falciparum growth inhibition at 96 hour, primary screen for plastid delayed-death inhibitors; P. falciparum luciferase reporter growth, 96 h; Potency, µM (series often up to 28.7 µM), without a hit: top-dose activity change, negative = inhibition, most hits filed as inhibitors; 320,000 compounds, 6.9% hits; AID 504834; further: potency means the concentration at half of the fitted maximal effect; on the % scale 0 is the no-effect control and ±100 the full control effect
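Readout is luminescence from an integrated firefly luciferase in P. falciparum. Red cells, 2% hematocrit and 0.05% parasitemia final, were cultured with compound through two parasite generations (96 hours) at 37 C, 5% CO2.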
CHX counter = counter-screen hit for Shiga toxin inhibitors, cycloheximide; 300,000 compounds, 12% hits; cell reporter, cycloheximide protein synthesis inhibition counterscreen; max response, %; in the data active means max response mostly above about 13%, no sharp cut-off; inactive means mostly below about 14%; further: read at 38.3 µM for the half of the compounds with a filed dose; 0% is about no effect
HCMV inh = blocks human cytomegalovirus replication | HFF cells, HCMV-luciferase reporter, 72 h; active compounds read low | AID 1259415 | 410,000 compounds, 4.5% hits | activity change, negative = inhibition, % at 57.5 µM; in the data active means activity change below about -60%; inconclusive means no clear call, values can overlap the other calls; inactive means above about -39%; further: on the % scale 0 is the no-effect control and ±100 the full control effect
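Inhibition of viral replication was scored as loss of reporter luminescence in HFFs infected with HCMV-luciferase (MOI 1 PFU/cell) for 72 h; compounds tested at 2 doses, normalized to buffer and Salinomycin controls.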
An asterisk follows results filed as active; i = inactive; ? = inconclusive; · = no result given; + = active, no number; ! = not active in a repeat; [ ] = another dose, or the depositor's remark. A selection: hits, their analogues and other compounds. The true share with any hit is near 20%. Unless noted, the call rests on the fitted dose curve; in most records, active means well fitted inhibition curve with a large enough effect; inconclusive means small, poorly fitted or top-dose-only effect, or another doubt; inactive means no such curve, though single readings can be large or run the other way.

SMILES	Pf growth 48h	Shiga inhibitor	Pf growth 96h	CHX counter	HCMV inh
COc1ccc(OCCCn2cc(/C=C3/C(=N)N4C=C(C)SC4=NC3=O)c3ccccc32)cc1	38%	36*	-7%	35*	56
Cc1ccc(NNC(=O)C(O)(c2cccc(C(F)(F)F)c2)c2cccc(C(F)(F)F)c2)cc1	13µM*	-13	?	-5	-89*
CN(C)S(=O)(=O)c1ccc(N2CCCC2)c(C(=O)Nc2nccs2)c1	·	·	·	·	-10
COc1ccc(N2CC(NC(=O)Cc3cccs3)CC2=O)cc1 (stereo not drawn)	·	·	·	·	46
Cc1c(NS(=O)(=O)c2cccc(C(=O)NCc3ccco3)c2)c(=O)n(-c2ccccc2)n1C	·	·	·	·	-8
O=C(c1cc(COc2c(F)cccc2F)on1)N1CCN(C2CCCCC2)CC1	9%	-7	8%	-2	-24
Cc1c(C(=O)N(CC(C)C)c2c(N)n(Cc3ccccc3)c(=O)[nH]c2=O)sc2nc3n(c(=O)c12)CCC3	8.3µM*	·	?	·	-8
O=C(/C=C/c1ccc2c(c1)OCO2)Nc1nc2ccc(F)cc2s1	81%	63*	57%	22*	-18
COc1ccc(-n2c(COc3ccccc3)nnc2SCc2ccc(C#N)cc2)cc1	12µM*	-8	?	-2	-16
COc1ccc(N(CC(=O)NCCC(C)C)C(=O)c2snc(C(=O)NC3CCCCC3)c2N)c(OC)c1	?	-11	15%	3	-24
O=C(CCNS(=O)(=O)c1ccccc1)OCc1nc2ccsc2c(=O)[nH]1	?	·	29%	·	3
Cc1ccc(C2C3C(=O)N(c4ccccc4)C(=O)C3N3CCCN23)cc1 (stereo not drawn)	81%	-9	206%	28*	85
Cc1cc(N2CC(C(=O)Nc3nccs3)CC2=O)ccc1C(C)C (stereo not drawn)	?	20	?	9	-17
COc1ccc(N2CCN(C(=O)c3nc4nc(C)cc(C)n4n3)CC2)cc1	?	-4	-6%	7	-35
CCC(=O)N1c2ccc(S(=O)(=O)NC3CCCCC3)cc2CC1C (stereo not drawn)	0%	13	10µM*	31*	-11
COc1ccc(NC(=O)c2oc3ccc4c(c3c2C)C(=O)CC(C)(C)O4)cc1OC	·	·	·	·	69
CCOc1ccccc1NC(=O)NCc1ccc(F)cc1	20%[5.75 µM]	16	17%	-3	-28
Cc1nc(SCC(=O)Nc2ccc3c(c2)OCO3)c(C#N)c2c1CCCC2	41%	49	·	-1	-8
COc1ccccc1C(=O)OCC(=O)Nc1ccc(Cl)cn1	29%	15	0%	27*	-30
c1ccc2sc(NC3=NCN(C4CCCCCC4)CN3)nc2c1	?	-7	?	-2	48
COc1cccc(Cn2cc(C)cc(NC(=O)NCc3ccccc3)c2=O)c1	20%	·	?	15*	11
COc1ccc([C@]23Cc4cc(OC)c(OC)cc4C(O2)c2c(cc(-c4ccccc4)oc2=O)O3)cc1	?	i	?	-3	·
CCN1C(=O)C2(Nc3ccccc3-c3nc4ccccc4n32)c2cc(OC)ccc21 (stereo not drawn)	9.3µM*	-24	5%	-4	?
Cc1cccc(CSc2nc3c(sc4ccccc43)c(=O)n2CCC(=O)NC(C)C)c1	·	·	·	·	-61*
COCCn1c(-c2ccccc2)nc2c(c(=O)c3ccccc3n2C)c1=O	?	13	15µM*	1	·
SMILES	Pf growth 48h	Shiga inhibitor	Pf growth 96h	CHX counter	HCMV inh
COc1ccccc1N1CC(C(=O)NCC2COc3ccccc3O2)CC1=O (stereo not drawn)	·	·	·	·	-36
O=C(COc1ccc2c(c1)OCO2)Nc1ccccc1F	296%	108*	?	41*	8
C/C(=N\Nc1ncnc2sc(C)c(C)c12)c1ccccn1	0.17µM*	67*	0.046µM*	49*	-102*
COc1ccccc1OCCNC(=O)CNC(=O)c1ccc(C(C)(C)C)cc1	?	·	?	·	32
CCCCOC(=O)CCc1c(C)n[nH]c1C	5%	14	-6%	-4	26
COc1ccc(C(=O)Cn2nnc(-c3ccccc3NC(=O)c3ccco3)n2)cc1	8.3µM*	53	-24%	3	?
O=c1n(Cc2ccccc2Cl)nc2n1-c1ccccc1SC2	45%	40*	50%	48*	92
Cc1ccc(Cn2ccnc2SCC(=O)NCc2ccc(F)cc2)cc1	·	·	·	·	-20
O=c1[nH]c(N/N=C\c2ccc3c(c2)OCO3)nc2ccccc12	-76%	54*	-29%	53*	208
CN(C)CCN(C)Cc1c2ccccc2c(CN(C)CCN(C)C)c2ccccc12	6.6µM*	20	1.7µM*	1	?
O=C1/C(=C/c2ccco2)SC(=S)N1CC1CCCO1 (stereo not drawn)	-3%	63*	16%	26*	?
